{"source": "the supplement of paper PMC7156485", "note": "± gives the standard deviation of the averaged measurements.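 Note: TDF denotes transformed human dermal fibroblasts of mesenchymal origin.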", "data": [{"system": "HCC1569", "experiment": "cell number relative to DMSO (% of DMSO); higher = more cells (less growth inhibition / toxicity)", "details": "concentration: 10 µM; 24 h", "how_it_was_run": "(§1)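 H1.0 nuclear intensity or cell number is stated as percent of the plate control, based on the median of replicates, and HCC1569 values were smoothed for positional effects. These came from HCC1569 and TDF cells treated with compounds at 10 µM for 24 h at 37 °C in triplicate, then fixed in 3.7% formaldehyde and stained with a rabbit anti-H1.0 antibody, an AlexaFluor 647 secondary and DAPI.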", "values": [{"smiles": "S=C([S-])OC1CC2CC1C1CCCC21.[K+]", "note": "[D-609 potassium]", "cell number": 100}, {"smiles": "COc1ccc(/C=C2\\COc3ccc(C)cc3C2=O)cc1O", "cell number": 58.1}, {"smiles": "CCCCCC=CC=C1C(=O)C=CC1CC=CCCCC(=O)O", "note": "(centres undefined) [15d-Prostaglandin J2]", "cell number": 98.9}, {"smiles": "O=C(O)c1cccnc1C(=O)O", "note": "[Quinolinic acid]", "cell number": 106}]}, {"system": "TDF", "experiment": "cell number relative to DMSO (% of DMSO); higher = more cells (less growth inhibition / toxicity)", "details": "concentration: 10 µM; 24 h", "how_it_was_run": "as §1", "values": [{"smiles": "Cc1[nH]c(=O)c(C#N)cc1-c1ccncc1", "note": "[Milrinone]", "cell number": "108 ± 13"}, {"smiles": "O=C1CSC(c2cccc(Br)c2)N1c1cc(Cl)ccc1O", "note": "(centres undefined)", "cell number": 96.5}, {"smiles": "CC1C(=O)N=C2Nc3cccc(Cl)c3CN21", "note": "(centres undefined) [Quazinone]", "cell number": 106}, {"smiles": "COc1cc2c(cc1O)CCC1C2CCC2(C)C(O)CCC12", "note": "(centres undefined) [2-methoxyestradiol]", "cell number": 11.5}, {"smiles": "Br.C=CCN1CCc2c(cc(O)c(O)c2Br)C(c2ccccc2)C1", "note": "(stereo not drawn) [R(+)-6-Bromo-APB hydrobromide]", "cell number": 87.2}, {"smiles": "NC(CO)C(=O)NNCc1ccc(O)c(O)c1O", "note": "(centres undefined) [Benserazide]", "cell number": 82}, {"smiles": "CN1CCc2cccc3c2C1Cc1ccc(O)c(O)c1-3.Cl", "note": "(centres undefined) [Apomorphine hydrochloride hemihydrate]", "cell number": 87.9}, {"smiles": "CCCCCC=CCC=CCC=CCC=CCCCC(=O)O", "note": "[Arachidonic acid]", "cell number": "93.9 ± 1.1"}, {"smiles": "Cc1nc(C(=O)N2CCC[C@H]2Cc2nnc(-c3ccccc3)o2)c(-c2ccccc2F)s1", "cell number": 113}, {"smiles": "COc1cc2c(cc1OC)C(c1ccccc1)CN(C)CC2.O=C(O)C=CC(=O)O", "note": "(centres undefined)", "cell number": 98.3}, {"smiles": "CC(=O)NCCc1ccc(O)c(O)c1", "note": "[N-Acetyldopamine monohydrate]", "cell number": 111}, {"smiles": "CS(=O)(=O)CCNCc1ccc(-c2ccc3ncnc(Nc4ccc(OCc5cccc(F)c5)c(Cl)c4)c3c2)o1", "note": "[Lapatinib]", "cell number": 57.6}, {"smiles": "O=C1NC(=O)C(c2cnc3ccccn23)=C1c1cn2c3c(cc(F)cc13)CN(C(=O)N1CCCCC1)CC2", "cell number": 63}, {"smiles": "COc1ccc2c(c1)c(CC(=O)O)c(C)n2C(=O)c1ccccc1", "note": "[1-benzoyl-5-methoxy-2-methylindole-3-acetic acid]", "cell number": 104}, {"smiles": "Nc1nc(=O)c2ncc(=O)[nH]c2[nH]1", "note": "[Isoxanthopterin]", "cell number": 108}, {"smiles": "COc1cc(C=CC(=O)CC(=O)C=Cc2ccc(O)c(OC)c2)ccc1O", "note": "[Curcumin]", "cell number": 62.7}, {"smiles": "CCCCCCCCCCCC=CCCCCCCC(=O)O", "note": "[8(Z)-Eicosenoic acid]", "cell number": 105}, {"smiles": "CCCCCC(O)C=CC=CCC=CCCCCCCC(=O)O", "note": "(centres undefined)", "cell number": 104}, {"smiles": "O=C(C=Cc1ccc(O)cc1)CC(=O)C=Cc1ccc(O)cc1", "note": "[Bis demethoxycurcumin]", "cell number": 95.1}, {"smiles": "CC1CCC2(OC1)OC1CC3C4CCC5CC(O)CCC5(C)C4CCC3(C)C1C2C", "note": "(centres undefined) [Sarsasapogenin]", "cell number": 105}, {"smiles": "CCOC(=O)C12CC1C(=NO)c1ccccc1O2", "note": "(centres undefined)", "cell number": 105}, {"smiles": "CNc1cc(NS(=O)(=O)c2ccc(N)cc2)nc(NC)n1.Cl.Cl", "note": "[Ro 04-6790 dihydrochoride]", "cell number": 108}, {"smiles": "CN(C)CCCN1c2ccccc2CCc2ccccc21.Cl", "note": "[Imipramine hydrochloride]", "cell number": 98.4}, {"smiles": "Nc1nc(OCc2cc(Br)cs2)c2[nH]cnc2n1", "note": "[6-[(4-bromo-2-thienyl)methoxy]-1H-purin-2-amine]", "cell number": 107}, {"smiles": "CN1CCC(c2c(O)cc(O)c3c(=O)cc(-c4ccccc4Cl)oc23)C(O)C1", "note": "(centres undefined) [Alvocidib]", "cell number": 19.9}, {"smiles": "Cl.Cl.Cl.Ic1ccc(N2CCN(Cc3c[nH]c4ncccc34)CC2)cc1", "note": "[L-750,667 trihydrochloride]", "cell number": 101}, {"smiles": "CCCCCCCCCCCCCC=CC(O)C(CO)N(C)C", "note": "(centres undefined) [N,N-Dimethylsphingosine]", "cell number": 90.2}, {"smiles": "CCCCCC(O)C=CC=CCC=CCCCC(=O)O", "note": "(centres undefined)", "cell number": 90.9}, {"smiles": "COc1ccc(-c2ccc3c(N4CCOCC4)nc(N4CC(C)OC(C)C4)nc3n2)cc1CO", "note": "(centres undefined)", "cell number": 78.1}, {"smiles": "Cc1ccc(-c2ncc(Cl)cc2-c2ccc(S(C)(=O)=O)cc2)cn1", "note": "[Etoricoxib]", "cell number": 97.1}, {"smiles": "Cc1ccc(C(=CCN2CCCC2)c2ccccn2)cc1.Cl", "note": "[Triprolidine hydrochloride]", "cell number": 105}, {"smiles": "COC(=O)Nc1nc2ccc(C(=O)c3ccccc3)cc2[nH]1", "note": "[Mebendazol]", "cell number": 11.6}, {"smiles": "CN(C)CCOc1cc(-c2cn[nH]c2)ccc1NC(=O)C1COc2ccccc2O1", "note": "(centres undefined)", "cell number": 95.7}, {"smiles": "CN(C)CC(=O)Nc1ccc2[nH]c(=O)c3ccccc3c2c1.Cl.O", "cell number": 99.1}, {"smiles": "Cc1ccccc1C(C(=O)NC1CCCCC1)N(C(=O)Cn1ccnc1C)c1cccc(F)c1", "note": "(centres undefined)", "cell number": 106}, {"smiles": "CC(C)NCC(O)c1ccc(O)c(O)c1.Cl", "note": "(single isomer, unassigned; (-)) [(-)-Isoproterenol hydrochloride]", "cell number": 107}, {"smiles": "S=C([S-])OC1CC2CC1C1CCCC21.[K+]", "note": "[D-609 potassium]", "cell number": 104}, {"smiles": "COc1ccc(/C=C2\\COc3ccc(C)cc3C2=O)cc1O", "cell number": 28}, {"smiles": "CCCCCC=CC=C1C(=O)C=CC1CC=CCCCC(=O)O", "note": "(centres undefined) [15d-Prostaglandin J2]", "cell number": 102}, {"smiles": "O=C(O)c1cccnc1C(=O)O", "note": "[Quinolinic acid]", "cell number": 102}]}]}
